Compound activity from PubChem.
An excerpt weighted towards active compounds, which were near 9.3% of everything screened.
Sm TGR block – S. mansoni TGR enzyme inhibition. Q962Y6. purified TGR, DTNB reduction, TNB absorbance 405 nm. Potency, µM (doses to about 114 µM), without a hit: at the highest dose activity change, negative = inhibition, usual class: inhibitors. 360,000 compounds, 3% hits. AID 485364; note: potency is the fitted concentration of half-maximal effect; nearly all actives have a fitted effect of over 60% in size
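TGR 20 nM + NADPH 100 uM (dispensed conc.), cpd preinc 15 min RT; start with NADPH (500 uM addition) then DTNB (15 mM addition). Kinetic TNB absorbance, 405 nm filter. Four-parameter Hill fit across titration.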
HCV inhibitor – inhibitors of hepatitis C virus infection; Huh7.5.1 HCVcc-Cre infection, luciferase reporter, 44 h; Potency, µM (titrated, usually from 41.8 µM), for the others: top-dose activity change, negative = inhibition, usual class: inhibitors; 340,000 compounds, 3.4% hits; AID 651820; note: potency is the fitted concentration of half-maximal effect
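1,000 cells/well; 4 h culture; + compound; + HCVcc-Cre (~0.5 moi); 44 h; luciferase substrate, RT 15 min; read 15 sec.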
FMDV inh – foot and mouth disease virus antiviral activity | FMDV antiviral cell-based qHTS | Potency, µM (highest dose often 57.9 µM), inactives show at the highest dose activity change, negative = inhibition, hits mostly inhibitors | 410,000 compounds, 1.2% hits; calls by dose curve; tested in HEK293T cells; note: read-out not given here; potency is the fitted concentration of half-maximal effect; nearly all actives have a fitted effect of over 45% in size
HCMV inh – inhibitors of human cytomegalovirus; HFF cells, HCMV-luciferase reporter, 72 h; hits give low values; activity change, negative = inhibition, % at 57.5 µM; 410,000 compounds, 4.5% hits; in the data active = activity change below about -60%; inconclusive = no clear call, values can overlap the other calls; inactive = above about -39%
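HFF cells seeded 16 h at 37C, treated with compounds, infected with luciferase-reporter HCMV at MOI 1 PFU/cell; luciferase read at 72 h post infection, normalized to buffer-only and Salinomycin controls.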
VACV Venus inh – vaccinia inhibition (Venus reporter). Vaccinia virus Venus reporter expression, fluorescence. Potency, µM (highest dose often 36.5 µM), for inactives: at the top dose activity change, negative = inhibition, usual class: inhibitors. 330,000 compounds, 0.46% hits; calls by dose curve; tested in A549 cells; note: potency is the fitted concentration of half-maximal effect; nearly all actives have a fitted effect of over 30% in size
VACV mCherry inh – inhibitors of vaccinia virus infection (mCherry reporter signal); Vaccinia virus mCherry reporter infection, fluorescence; Potency, µM (top dose mostly 36.5 µM), for the others: at the highest dose activity change, negative = inhibition, most hits filed as inhibitors; 310,000 compounds, 0.63% hits; AID 720579; calls by dose curve; tested in A549 cells; note: potency is the fitted concentration of half-maximal effect; nearly all actives have a fitted effect of over 35% in size
* marks the source's active call; other numbers are inactive results; i = inactive; ? = inconclusive; · = no result given; + = active, no number; ! = not active in a repeat; [ ] = another dose, or the depositor's remark. Unless noted, calls come from the whole dose curve; as a rule, active = well fitted curve in the direction sought with a large enough effect; inconclusive = small, poorly fitted or top-dose-only effect, or another doubt; inactive = no such curve, though single readings can be large; an effect the other way counts as inactive or inconclusive. % is set by controls: 0 for no effect and ±100 for the full control effect.

SMILES	Sm TGR block	HCV inhibitor	FMDV inh	HCMV inh	VACV Venus inh	VACV mCherry inh
O=C(/C=C/c1ccc([N+](=O)[O-])s1)N1CCCCC1	20µM*	?	4.0%	?	14.1µM*	?
Cc1cc(C(=O)Nn2c(-c3ccc(Br)cc3)nc3ccccc3c2=O)ccc1[N+](=O)[O-]	-7.6%	-9.4%	?	-75.3*	-21.5%	i
COCCNC(=S)N/N=C(\C)c1ccc(Cl)s1	-13.2%	?	0.4%	-29.1	-24.2%	8.91µM*
CCN1CCOC(=O)C1CC(=O)Nc1ccc(C(C)=O)cc1 (configuration not stated)	22.4µM*	·	-19.0%	9.7	9.7%	-11.1%
Cc1cccc(N2CCN(S(=O)(=O)c3ccc4c(c3)NC(=O)C(C)S4)CC2)c1C (configuration not stated)	-6.5%	0.316µM*	-22.2%	-78.6*	·	·
COC(=O)c1c(NC(=O)C(=O)N2CCOCC2)sc2c1CCC2	-21.0%	-10.0%	?	-15.9	·	·
CCC(=O)Nc1nnc(SCC(=O)NCc2ccc3c(c2)OCO3)s1	0.0%	·	-5.7%	53.8	-2.2%	-12.1%
CCc1ccc(NC(=O)CC2C(=O)OCCN2CC)cc1 (configuration not stated)	14.1µM*	·	-3.6%	9.0	-4.3%	-11.7%
Cc1cc(OC(C)C(=O)NCCCN2CCOCC2)c2c(C)cc(=O)oc2c1 (configuration not stated)	3.3%	-14.7%	0.7%	7.8	·	·
O=C(NC(=S)Nc1ccc(NC(=O)c2ccccc2)cc1)c1ccc(F)cc1	-8.5%	?	-12.1%	?	-13.1%	i
CC(C)Cn1c(SCC(=O)N(C)c2c(N)n(Cc3ccccc3)c(=O)[nH]c2=O)nc2ccccc21	-0.1%	2.7%[8.37 µM]	-16.9%	-23.4	-14.7%	-10.4%
COCCCn1c(SCC(=O)Nc2ccc(C(=O)OC)cc2)nc2ccccc2c1=O	-3.5%	-13.2%	21.9%	-20.6	·	·
O=C(c1ccoc1)N1CCC2(CC1)Oc1ccc(Cl)cc1C(=O)C21CC(c2cccnc2)=NO1 (configuration not stated)	-7.6%	8.9%	-18.7%	29.0	-13.8%	-5.4%
Cc1cc(-c2ccccc2)nc(SCC(=O)N2CCCC2)n1	12.3%	25.1µM*	-14.3%	?	3.7%	-1.8%
CCCCOc1ccc(N(CC(=O)NC2CCCCC2)C(=O)c2snc(C(N)=O)c2N)cc1	-9.2%	4.9%	-8.7%	-10.7	-9.1%	-12.7%
COC(=O)C1=C(C)NC(=O)C1(NC(=O)CN1CCCC1=O)C(F)(F)F (configuration not stated)	5.6%	11.0%	1.2%	16.8	8.1%	·
COc1ccccc1C(c1nnnn1CC1CCCO1)N1CCC(C(N)=O)CC1 (configuration not stated)	2.6%	0.4%	3.9%	16.3	-10.7%	-14.7%
CCN1/C(=C/C=C/C=C/C=C/c2sc3ccccc3[n+]2CC)Sc2ccccc21	39.8µM*	?	10µM*	-95.6*	·	·
CCOCCCNC(=O)/C(C#N)=C/c1ccc(C)o1	39.8µM*	9.4%	-5.1%	18.2	-12.0%	-13.5%
O=c1[nH]c2ccccc2n1C1CCN(C(c2ccccc2OC(F)(F)F)c2nnnn2Cc2ccccc2)CC1 (configuration not stated)	·	·	?	-69.4*	-26.5%	-8.5%
Cc1cccc(C)c1-n1nnnc1C(c1cccc2ccccc12)N1CCC(n2c(=O)[nH]c3ccccc32)CC1 (configuration not stated)	·	·	-17.1%	4.9	-24.0%	-7.8%
O=C(CNC(=O)c1cccs1)NCC(=O)OCc1ccc(Cl)cc1Cl	9.8%	17.7%	·	44.4	101.2%	102.6%
COc1ccccc1CNc1ncnc2cc(Cl)ccc12	·	?	?	37.6	-9.7%	-17.8%
Cc1cccc(CNC(=O)c2cccc(NC(=O)N3CCSc4ncccc43)c2)c1	33.1%	·	0.0%	+	-9.8%	-6.6%
Cc1cc(C)cc(Nc2ccc3nonc3c2[N+](=O)[O-])c1	·	?	?	-82.6*	-11.5%	-14.8%
SMILES	Sm TGR block	HCV inhibitor	FMDV inh	HCMV inh	VACV Venus inh	VACV mCherry inh
O=C(Nc1cccc2c1C(=O)NC2=O)c1cccc(N2C(=O)CCC2=O)c1	6.4%	6.6%	12.8%	10.0	-10.6%	-1.3%
CCOc1ccc(Nc2oc(-c3ccc(COc4ccc(OC)cc4)o3)nc2C#N)cc1	1.8%	·	-19.5%	-80.9*	-24.2%	?
CN(C)CCCn1c(SCC(=O)Nc2nc(-c3cccc(Br)c3)cs2)nc2ccccc2c1=O	11.5%	10µM*	-13.4%	?	-9.1%	-12.7%
O=C1NCCN2CCCC12 (configuration not stated)	25.1µM*	13.5%	-18.2%	-10.6	-12.5%	-23.4%
O=C(CN(Cc1ccccc1)C(=O)CCl)c1cccc(Br)c1	8.91µM*	?	?	-98.7*	-15.8%	i
CCCCN(C=O)c1c(CC)nc2ccc(C(=O)NCCCN3CCCC3=O)cn12	·	·	-9.1%	8.8	-21.6%	24.1%
O=C(CCCCCNC(=S)Nc1ccccc1)C[N+](=O)[O-]	25.1µM*	6.4%	-9.5%	50.0	-12.4%	-11.9%
Cc1cccc(NC(=O)NCCc2c[nH]c3ccccc23)c1	16.5%	-2.2%	-5.6%	-20.2	?	?
N#Cc1c(N)c(C#N)c(-c2ccc3c(c2)OCO3)c2c1CCCC2	-0.9%	-12.3%	0.0%	?	2.5%	-3.8%
CCOC(=O)COc1nc(-c2ccc(C)cc2)cc(-c2ccco2)c1C#N	-1.6%	1.1%	-5.0%	?	·	·
CN(Cc1ccco1)S(=O)(=O)c1nnc(NC(=O)c2cccc(Cl)c2)s1	7.94µM*!	-8.9%	42.1%	55.7	-8.2%	-9.3%
CC(C)c1ccc(CNc2cc(N3CCCC3)ccc2[N+](=O)[O-])cc1	-18.0%	?	·	37.7	-8.7%	-25.1%
O=C(CSc1nc2ccccc2[nH]1)Nc1nc(-c2cccc(Br)c2)cs1	-2.8%	9.9%	-17.9%	-28.5	4.7%	-14.6%
COc1cc(OC)c(CN2CCCN(C)CC2)cc1Br	-13.7%	7.08µM*	-9.9%	0.4	1.9%	-5.9%
CCC(NC(=O)C1(C)CC1(Br)Br)c1ccc(C)cc1 (configuration not stated)	4.0%	10.0%	-20.1%	-72.2*	-26.1%	·
CCN(CC)S(=O)(=O)c1cccc(C(=O)NCCCN2CCOCC2)c1	-5.2%	15.2%	-5.9%	-6.7	-6.3%	-16.0%
CCC(=O)N1CCC2(CC1)Oc1ccc(F)cc1C(=O)C21CC(c2ccccc2)=NO1 (configuration not stated)	50.1µM*	0.6%[8.37 µM]	-14.7%	-13.3	8.6%	3.8%
